Compound activity (PubChem BioAssay)
Most compounds without a hit are left out; they make up all but 9.2% or so of the library.
Rab9 prom act – activates the Rab9 promoter. Huh7 Rab9 promoter-luciferase reporter, luminescence, 24 h. actives 2.8% (n = 320,000). AID 485297. Potency, µM (doses to about 9.22 µM), most hits filed as activators; also: nearly all actives have a fitted effect of over 60% in size
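Luminescence read-out: Huh7 cells stably expressing Rab9-luciferase, treated 24 h with compound at 37 °C, then lysed with luciferase reagent for 10 min at ambient before reading.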
ELG1 genotox – genotoxicity induction in ELG1-luciferase HEK293T cells; HEK293T ELG1-luciferase reporter, luminescence, 16 h; Potency, µM (doses to about 46 µM), usual class: activators; actives 1.3% (n = 330,000); AID 504466; also: nearly all actives have a fitted effect of over 60% in size
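Cells (2,000/well) expressing the ELG1-luciferase fusion are dosed by pin tool and kept 16 hr at 37 °C, 5% CO2. Signal comes from ONE-Glo luciferase reagent after 30 min at room temperature.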
NPC1 prom act – activators of NPC1 promoter; Potency, µM (highest dose often 9.22 µM), actives largely listed as activators; Huh7 NPC1 promoter luciferase reporter, 24 h; actives 2.4% (n = 320,000); also: nearly all actives have a fitted effect of over 60% in size
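Quantitative HTS used a cell-based reporter: Huh7 cells stably bearing the NPC1 promoter upstream of luciferase were treated with compounds for 24 h, and promoter activation was read as luminescence.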
FLuc modulator – firefly luciferase modulation, counter-screen for miR-21 project. actives 6.9% (n = 360,000). AID 588342. purified FLuc, Km substrates, luminescence inhibition. Potency, µM (top dose mostly 57.5 µM), usual class: inhibitors. P08659; also: nearly all actives have a fitted effect of over 55% in size
Target sequence (P08659 whole entry, looked up): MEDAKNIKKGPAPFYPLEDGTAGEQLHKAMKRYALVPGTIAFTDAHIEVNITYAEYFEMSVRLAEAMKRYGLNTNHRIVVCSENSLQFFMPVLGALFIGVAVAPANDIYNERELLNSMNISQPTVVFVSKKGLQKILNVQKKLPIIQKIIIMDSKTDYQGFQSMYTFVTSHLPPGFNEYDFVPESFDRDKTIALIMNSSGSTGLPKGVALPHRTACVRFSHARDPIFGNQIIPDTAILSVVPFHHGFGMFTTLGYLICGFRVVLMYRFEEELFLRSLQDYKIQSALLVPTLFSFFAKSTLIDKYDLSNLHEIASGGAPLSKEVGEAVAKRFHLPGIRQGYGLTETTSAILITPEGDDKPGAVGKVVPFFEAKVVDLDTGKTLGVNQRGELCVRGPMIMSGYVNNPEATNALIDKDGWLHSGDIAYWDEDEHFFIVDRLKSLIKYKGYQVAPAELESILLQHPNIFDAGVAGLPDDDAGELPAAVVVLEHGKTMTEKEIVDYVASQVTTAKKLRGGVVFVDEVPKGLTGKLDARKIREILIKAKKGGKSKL
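Biochemical qHTS of compounds, final roughly 60 µM downward over six points, against 10 nM purified firefly luciferase using Km concentrations of substrates (10 uM D-luciferin, 10 uM ATP) in Tris acetate pH 7.5 buffer; luminescence output.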
ELG1 repair inh – inhibitors of ELG1-dependent DNA repair in HEK293T cells. HEK293T ELG1-luciferase reporter, luminescence, 16 h; DNA damage induced by 5-fluorouridine. Potency, µM (top dose mostly 46.1 µM), actives largely listed as inhibitors. actives 2.3% (n = 330,000). AID 504467; also: nearly all actives have a fitted effect of over 55% in size
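HEK293T cells expressing luciferase-tagged ELG1 (2,000/well) received 5-Fluorouridine plus compound or DMSO for 16 hr at 37 °C. Luciferase was read by ONE-Glo luminescence after 30 min at room temperature.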
SMN2 splice up – increases expression of the SMN2 splice variant. actives 2.8% (n = 210,000). Potency, µM (series often up to 46.1 µM), most hits filed as activators. HEK293 SMN2-luciferase splicing reporter, luminescence, 30-36 h; also: nearly all actives have a fitted effect of over 55% in size
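HEK293 cells carry an SMN2 […]–luciferase reporter in which exon 7 inclusion puts luciferase in frame. Cells were plated 10-12 h before compound addition, then incubated 30-36 h at 37C. ONE-Glo luminescence was read; sodium butyrate at 4.5 mM final served as control.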
Of the large screens only hits and unclear results are named; the others gave an inactive call. Calls follow the shape of the dose curve; as a rule, active = well fitted curve in the direction sought with a large enough effect; inconclusive = small, poorly fitted or top-dose-only effect, or another doubt; inactive = no such curve, though single readings can be large; an effect the other way counts as inactive or inconclusive.

CC(=O)Nc1nc(-c2ccc3c(c2)OCO3)cs1	Rab9 prom act 2.24µM, NPC1 prom act 3.55µM, FLuc modulator 9.53µM, ELG1 repair inh inconclusive (no result: SMN2 splice up)
O=C(CCN1CCCCC1)c1csc2ccccc12	none (no result: Rab9 prom act, ELG1 genotox, NPC1 prom act, FLuc modulator, ELG1 repair inh)
COCCCNC(=O)C[C@H]1C[C@H](C(=O)N2CCOCC2)[C@@]2(C)c3[nH]c4cc(CCC(=O)N(C)C)ccc4c3CCN2C1=O	ELG1 repair inh inconclusive (no result: Rab9 prom act, NPC1 prom act, FLuc modulator, SMN2 splice up)
Cc1cccc(OCC(=O)Nc2ccc3c(c2)OCCO3)c1	Rab9 prom act 3.2µM, ELG1 genotox 6.5µM, NPC1 prom act inconclusive, FLuc modulator 6µM, ELG1 repair inh inconclusive
O=C(O)CSc1cc(C(=O)c2ccccc2O)cn2c(=O)c3c(-c4ccccc4)csc3nc12	FLuc modulator 15µM
COc1cccc(C(=O)Nc2ccc3[nH]ncc3c2)c1	Rab9 prom act 3.55µM, ELG1 genotox inconclusive, NPC1 prom act 2.82µM, FLuc modulator 10.7µM, ELG1 repair inh inconclusive (no result: SMN2 splice up)
Cc1ccc(NC(=O)c2c(C)nc3sc(C(=O)Nc4ccc(F)cc4)c(N)c3c2-c2ccc(C)o2)c(C)c1	none (no result: Rab9 prom act, ELG1 genotox, NPC1 prom act, ELG1 repair inh)
Nc1ccccc1-c1nc2ccccc2s1	Rab9 prom act 4µM, ELG1 genotox inconclusive, NPC1 prom act inconclusive, FLuc modulator 11µM, ELG1 repair inh inconclusive, SMN2 splice up inconclusive
COc1cc(NS(=O)(=O)c2ccc3oc(=O)c4ncn(C)c4c3c2)cc(OC)c1	none (no result: Rab9 prom act, ELG1 genotox, NPC1 prom act, ELG1 repair inh, SMN2 splice up)
COc1ccc(-c2c(-c3ccccc3OC)oc3ccccc23)cc1F	FLuc modulator inconclusive, ELG1 repair inh inconclusive (no result: SMN2 splice up)
Cc1noc(C)c1CCC(=O)N1CCCC(CCC(=O)NCc2ccc(F)c(F)c2)C1 (stereo unspecified)	none (no result: SMN2 splice up)
CCCn1nc(Oc2nc(N(C)C)nc(N(C)C)n2)ccc1=O	ELG1 repair inh inconclusive
Cc1cc(C)c(C(CC(=O)c2cccs2)C(C#N)C#N)c(C)c1 (stereo unspecified)	Rab9 prom act 3.5µM, ELG1 genotox 18µM, NPC1 prom act inconclusive, FLuc modulator 12µM, ELG1 repair inh inconclusive, SMN2 splice up inconclusive
O=C(N/C(=C/c1ccc(Br)cc1)C(=O)N1CCCC1=O)c1ccco1	none
ClCC1=Nc2cccc3cccc(c23)N1	NPC1 prom act inconclusive, ELG1 repair inh inconclusive (no result: SMN2 splice up)
CS(=O)(=O)Nc1cccc(-c2cnc3ccccc3n2)c1	Rab9 prom act 4.47µM, ELG1 genotox inconclusive, NPC1 prom act 3.16µM, FLuc modulator 19µM, ELG1 repair inh inconclusive (no result: SMN2 splice up)
Oc1ccc(N=C/C=C/c2cccc(Br)c2)cc1-c1nc2ccccc2s1	Rab9 prom act inconclusive, ELG1 genotox inconclusive, NPC1 prom act inconclusive, FLuc modulator 6µM, ELG1 repair inh inconclusive
Cc1csc(SCC(=O)Nc2nc(-c3ccccc3)cs2)n1	ELG1 genotox inconclusive, ELG1 repair inh inconclusive
Cn1c(=O)c(NC2CCCCC2)c2c3c(cccc31)C(=O)c1ccccc1-2	ELG1 repair inh 18.3µM (no result: SMN2 splice up)
O=C(c1cc(=O)[nH]c2ccccc12)N1CCN(S(=O)(=O)c2ccc3ccccc3c2)CC1	ELG1 repair inh inconclusive
O=C1N=c2ccc(Br)cc2=C1c1sc(=S)n(NS(=O)(=O)c2ccccc2)c1O	FLuc modulator inconclusive
CCCCC[C@H](O)/C=C/C=C\C/C=C\CCCCCCC(=O)O	none (no result: Rab9 prom act, ELG1 genotox, NPC1 prom act, FLuc modulator, ELG1 repair inh)
CC(=O)Nc1ccc(S(=O)(=O)N2CCC(c3nc4ccccc4[nH]3)CC2)cc1	none
Cc1ccc(-n2[nH]c(C)c(C=NC34CN5CN(CN(C5)C3)C4)c2=O)cc1C	none (no result: Rab9 prom act, ELG1 genotox, NPC1 prom act, ELG1 repair inh)
Cc1cccc(N2CCN(C(=O)c3cc4n(n3)C(C(F)(F)F)CC(c3ccco3)N4)CC2)c1C (stereo unspecified)	ELG1 repair inh 20.6µM
CC(=O)c1sc(-c2ccc(F)cc2F)nc1C	FLuc modulator inconclusive, ELG1 repair inh inconclusive (no result: SMN2 splice up)
COc1ccc(NC(=O)N(Cc2cc3ccc(OC)cc3[nH]c2=O)CC2CCCO2)cc1 (stereo unspecified)	FLuc modulator inconclusive, ELG1 repair inh 10.3µM
CCS(=O)(=O)N1Cc2ccccc2CC1C(=O)Nc1cccc(C)c1 (stereo unspecified)	NPC1 prom act inconclusive, FLuc modulator 23.9µM, ELG1 repair inh inconclusive, SMN2 splice up inconclusive
Cc1nc2c(C(=O)N3CCCCC3)cnn2c(C)c1Cc1ccccc1F	Rab9 prom act 1.58µM, ELG1 genotox inconclusive, NPC1 prom act 1.58µM, FLuc modulator inconclusive, ELG1 repair inh inconclusive, SMN2 splice up inconclusive
COc1ccc(-c2cc(C(=O)Nc3ccccc3SC)no2)cc1	ELG1 repair inh inconclusive
COc1ccccc1-n1c(/C=C/c2c(C)n(C)c3ccccc23)nc2ccccc2c1=O	none (no result: Rab9 prom act, ELG1 genotox, NPC1 prom act, ELG1 repair inh)
